20 compounds from PubChem BioAssay (NCI) can be followed below.

The nature of experiment [1]: NCI Yeast Anticancer Drug Screen. Data for the rad50 strain (AID 155).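 Note: 0% = growth of vehicle-only cultures of the same strain.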 As to conditions: S. cerevisiae rad50 strain growth inhibition; at 50.0 µM; stronger effect = higher value. An outline of the steps: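 Compounds were tested on a yeast strain with an engineered DNA damage repair alteration; the reported value is growth inhibition normalised to vehicle treatment.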
The nature of experiment [2]: NCI Yeast Anticancer Drug Screen. Data for the mec2-1 strain (AID 157). The following applies: S. cerevisiae mec2-1 strain, at 50.0 µM, stronger effect = higher value. Summed up: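 Readout is yeast growth inhibition, normalised to vehicle-treated controls, in the mec2-1 strain exposed to compound.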
Experiment [3] is described as follows: NCI Yeast Anticancer Drug Screen. Data for the sgs1 mgt1 strain (AID 161).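 Note: 0% = growth of cultures given vehicle only.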 The following applies: S. cerevisiae sgs1 mgt1 strain, at 50.0 µM, stronger effect = higher value. An outline of the steps:
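Compounds are added to genetically altered yeast, and growth is compared with cultures given vehicle alone to give percent inhibition.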

The nature of experiment [4]: NCI Yeast Anticancer Drug Screen. Data for the cln2 rad14 strain (AID 165).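 Note: 0% = growth equal to vehicle treated cultures.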 As to conditions: S. cerevisiae cln2 rad14 strain, at 50.0 µM, stronger effect = higher value. Summed up: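 Relative to vehicle controls, growth inhibition of compound-treated cln2 rad14 yeast was recorded.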
A short description of experiment [5]: NCI Yeast Anticancer Drug Screen. Data for the bub3 strain (AID 167). As to conditions: S. cerevisiae bub3 mutant strain, at 50.0 µM, stronger effect = higher value. An outline of the steps: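 Growth of a checkpoint-deficient yeast mutant is measured after compound exposure. Values represent inhibition relative to vehicle.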
Experiment [6] is described as follows: NCI Yeast Anticancer Drug Screen. Data for the mlh1 rad18 strain (AID 175). As to conditions: S. cerevisiae mlh1 rad18 strain growth inhibition; at 50.0 µM; stronger effect = higher value. An outline of the steps: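 Test agents were incubated with a yeast strain of defined genotype (DNA damage repair defect). Inhibition of growth was derived by comparison with vehicle-exposed cultures.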

The structures appear in SMILES notation. About 79,000 compounds went through this panel and 15% of them were active in at least one assay; those are over-represented in the sample as a whole. Values without a mark were called inactive. The source made the active and inactive calls. Cut-off read from the data, not from the text of the source: active = growth inhibition above about 70%; inactive = the rest.

Turning to `COC(=O)C1(COC(C)=O)CC1`, the growth inhibition is -6.8% in experiment [1]; 1.55% in experiment [2]; 6% in experiment [3]; -15.6% in experiment [4]; -2.75% in experiment [5]; -3.2% in experiment [6].
`CCOC(=O)CC(=O)C1CCC2C3CC=C4CC(O)CCC4(C)C3CCC12C` (stereo not given): the growth inhibition in experiment [1] is 36.5%; in experiment [2], 8.3%; in experiment [3] it was 47.4%; in experiment [4], 25.9%; in experiment [5], 2.1%; in experiment [6] it was 33.9%.
Turning to `CCOC(=O)C(CCCBr)(C(=O)OCC)N1C(=O)c2ccccc2C1=O`, the growth inhibition was 20.8% in experiment [1]; -13.3% in experiment [2]; 10.9% in experiment [3]; 18.2% in experiment [4]; 31.8% in experiment [5]; 12.6% in experiment [6].
As to `NC(=S)NNC(=O)CCC(=O)Nc1ccccc1Cl`, the growth inhibition was -0.15% in experiment [1]; -2.3% in experiment [2]; -11.8% in experiment [3]; 37.2% in experiment [4]; -3.95% in experiment [5]; 6.65% in experiment [6].
As to `O=C(CN1CCC(O)(c2ccc(F)cc2)CC1)N1CCN(C/C=C/c2ccccc2)CC1`, the growth inhibition in experiment [1] was 42%; in experiment [2], 7.1%; in experiment [3], 9.8%; in experiment [4], 22.6%; in experiment [5] it was -1.7%; in experiment [6], 20.8%.
`CC1=CC(C)(C)NC(=S)N1C1CCCCC1`: the growth inhibition is 9.75% in experiment [1]; -6.85% in experiment [2]; 6.3% in experiment [3]; -5% in experiment [4]; 6.55% in experiment [5]; 14.6% in experiment [6].
With `O=[N+]([O-])C(C=C(n1nnc2ccccc21)n1nnc2ccccc21)=C(n1nnc2ccccc21)n1nnc2ccccc21`, the growth inhibition in experiment [1] is -20.1%; in experiment [2], -2.75%; in experiment [3], 16.7%; in experiment [4], 4.2%; in experiment [5] it was -6.45%; in experiment [6] it was 5.35%.
On to `OC1C(OCc2ccccc2)OC(COCc2ccccc2)C(OC2OC(COCc3ccccc3)C(OCc3ccccc3)C(OCc3ccccc3)C2OCc2ccccc2)C1OCc1ccccc1` (stereo not given), for which the growth inhibition in experiment [1] is -2.1%; in experiment [2], -9.85%; in experiment [3], -13.8%; in experiment [4], -8.65%; in experiment [5], -3.3%; in experiment [6] it was -3.6%.
In the case of `O=C(O)COc1ccc([N+](=O)[O-])cc1/C=C1/SC(=S)N(c2ccccc2)C1=O`, the growth inhibition in experiment [1] is 14.7%; in experiment [2], 10.3%; in experiment [3], 18.9%; in experiment [4], 2.5%; in experiment [5], -1.6%; in experiment [6] it was 11.2%.
On to `O=S(=O)(O)c1ccc(N=Nc2c(O)cc(O)cc2O)cc1`, for which the growth inhibition in experiment [1] was -21.9%; in experiment [2], -6.8%; in experiment [3], -6.95%; in experiment [4], 17.2%; in experiment [5], 31.8%; in experiment [6], -18.4%.
On to `N#Cc1c(-c2ccccc2)c(-c2ccccc2)cc2c(=O)c3ccc(Cl)cc3[nH]c12`, for which the growth inhibition was -27.3% in experiment [1]; 3.25% in experiment [2]; -2.9% in experiment [3]; 12.4% in experiment [4]; 7.2% in experiment [5]; 2.4% in experiment [6].
With `CC(=O)Nc1cc(OC(C)=O)nc2c1CCC2`, the growth inhibition in experiment [1] was 14.2%; in experiment [2], -0.05%; in experiment [3] it was -5.5%; in experiment [4], 7.95%; in experiment [5] it was -1.05%; in experiment [6] it was 11.6%.
Turning to `COc1ccc(N=C2S/C(=N\C(=Nc3ccccc3)SCc3ccccc3)N(c3ccccc3)C2=Nc2ccc(OC)cc2)cc1`, the growth inhibition in experiment [1] is -4.55%; in experiment [2], -5.85%; in experiment [3], -8.25%; in experiment [4], 4.05%; in experiment [5], -6.8%; in experiment [6], 5.25%.
`Cc1cc(N(CCCCl)CCCCl)ccc1C=Nc1cc(Br)c(O)c(Br)c1`: the growth inhibition was 81% (active) in experiment [1]; 52.4% in experiment [2]; 93.5% (active) in experiment [3]; 52.5% in experiment [4]; 76.3% (active) in experiment [5]; 84.9% (active) in experiment [6].
Take `C/C(=N\NC(=S)Nc1ccc(S(=O)(=O)O)cc1)c1ccccn1`: the growth inhibition in experiment [1] was 21.3%; in experiment [2] it was 18.4%; in experiment [3] it was 34.5%; in experiment [4], 19.1%; in experiment [5] it was 33.2%; in experiment [6], 50.5%.
For `Cc1nc(Cl)c(C)c(Cl)n1`, the growth inhibition is 13.4% in experiment [1]; -28.6% in experiment [2]; 1.4% in experiment [3]; 5.2% in experiment [4]; -5% in experiment [5]; 15.9% in experiment [6].
Consider `COC(=O)c1ccc(C(=O)OC)c(NC(=O)CC(=O)c2ccc([N+](=O)[O-])cc2)c1`, for which the growth inhibition in experiment [1] is 46.2%; in experiment [2], 18.9%; in experiment [3] it was 51.4%; in experiment [4], 9.55%; in experiment [5] it was -0.5%; in experiment [6] it was 34.8%.
`Cc1nn(C(=O)c2ccncc2)c2c1C(c1ccccc1)SC(N)=N2` (stereo not given): the growth inhibition in experiment [1] is -2.9%; in experiment [2], -20.1%; in experiment [3], 18.9%; in experiment [4], 9.55%; in experiment [5], 15.1%; in experiment [6], 2.35%.
With `C=C(C)Cn1cnc2c1c(=O)n(C)c(=O)n2C`, the growth inhibition in experiment [1] is -0.15%; in experiment [2], -9.6%; in experiment [3] it was -14.4%; in experiment [4], -37.6%; in experiment [5] it was -14.1%; in experiment [6] it was -5.6%.
For `O=C(O)c1ccc(C(=O)O)c(C(=O)Nc2ccc3c(c2)C(=O)c2ccccc2-3)c1`, the growth inhibition in experiment [1] was 41.9%; in experiment [2], -26.6%; in experiment [3], -2.15%; in experiment [4], -2.85%; in experiment [5], 9.7%; in experiment [6], 48.9%.
